HT1080NT lethal = kills 2HG-producing HT-1080-NT fibrosarcoma cells | HT-1080-NT fibrosarcoma viability, CellTiter-Glo ATP luminescence, 48 h | Potency, µM (highest dose often 46.1 µM), inactives show top-dose activity, negative = less viability, actives largely listed as cytotoxic | hit rate 1.6% among 360,000 | AID 686970;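 also: NT is the 2HG producing partner of a matched IDH1 knockdown line; potency is read from the fitted curve at half-maximal effect; 0% = DMSO-treated cells and -100% = media-only wells without cells; nearly all actives have a fitted effect of over 55% in size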
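A 48-hour cytotoxicity screen used HT-1080-NT cells plated 2 hours before compound delivery. ATP-based CellTiter-Glo luminescence measured viability, normalized to DMSO and no-cell controls.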
IL1B secr inh = inflammasome signaling inhibition, IL-1 beta readout; AID 743279; activity change, % at 57.5 µM; hit rate 4.7% among 360,000; THP-1 LPS/ATP IL-1B secretion, AlphaLISA, 16 h; hits give low values; in the data active = activity change below about -50%; inconclusive = mostly about -30% to -49%
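THP-1 cells pretreated 1 hr with compounds (up to 57.5 uM final), then stimulated with LPS (250 ng/mL final) plus ATP (1.25 mM final); secreted IL-1B measured by AlphaLISA after 16 hr, decreased signal indicating inhibition.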
DT40 TDP1 CPT = growth inhibition of DT40 Tdp1-/-;hTDP1 cells with camptothecin (screen for TDP1 inhibitors); chicken DT40 Tdp1-/-;hTDP1 cells + 20 nM CPT, ATP luminescence, 48 h; Potency, µM (highest dose often 46.2 µM), inactives show top-dose activity change, negative = growth inhibition, usual class: inhibitors; hit rate 12% among 420,000; AID 686979; also: potency is read from the fitted curve at half-maximal effect; nearly all actives have a fitted effect of over 55% in size
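Chicken DT40 Tdp1-/- cells complemented with human TDP1, 400 cells/well, exposed to compounds plus 20 nM camptothecin for at least 48 h at 37 C; viability read as ATP content by CellTiter-Glo luminescence.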
HT1080 IDH1KD tx = HT-1080 IDH1 knockdown cell toxicity (counter line); HT-1080 IDH1 knockdown viability, ATP luminescence, 48 h; Potency, µM (top dose mostly 46.1 µM), without a hit: at the top dose activity, negative = toxicity, actives largely listed as cytotoxic; hit rate 2% among 360,000; AID 686971;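 also: potency is read from the fitted curve at half-maximal effect; 0% = DMSO wells and -100% = cell-free medium wells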
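HT-1080-IDH1KD cells (IDH1 knocked down), 750/well in RPMI with 5% FBS, treated with compound 48 h at 37 degrees C. Viability by CellTiter-Glo luminescence, normalised to DMSO and no-cell wells; concentration-response curves classed.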
TDP1 cell noCPT = qHTS for Inhibitors of human tyrosyl-DNA phosphodiesterase 1 (TDP1): qHTS in cells in absence of CPT. AID 686978, 2013. Potency, µM (top dose mostly 46.2 µM), for the others: at the highest dose activity change, negative = growth inhibition, most hits filed as inhibitors. DT40 Tdp1-/- hTDP1 cells, no CPT, ATP luminescence, 48 h. hit rate 15% among 420,000; also: potency is read from the fitted curve at half-maximal effect; nearly all actives have a fitted effect of over 55% in size
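No-CPT arm: Tdp1-/-;hTDP1 DT40 cells (400/well) plus compounds, incubated ≥48 hr at 37 °C. Readout CellTiter-Glo luminescence.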
Active calls of the source: *; ? = inconclusive; / = no result given; ! = not active in a repeat; [ ] = another dose, or the depositor's remark. The list is not random: actives were taken first. Their share in the collection is about 19%. Unless noted, calls follow the shape of the dose curve; as a rule, active = well fitted curve in the direction sought with a large enough effect; inconclusive = small, poorly fitted or top-dose-only effect, or another doubt; inactive = no such curve, though single readings can be large; an effect the other way counts as inactive or inconclusive. Unless noted, % is scaled to controls: 0 for no effect and ±100 for the full control effect.

SMILES | HT1080NT lethal | IL1B secr inh | DT40 TDP1 CPT | HT1080 IDH1KD tx | TDP1 cell noCPT
c1ccc(COc2ncnc3c2ncn3CCCNCc2cccs2)cc1 | -16% | -27 | -21% | -3% | ?
Cc1cccc(N2CCN(C(=O)C3CCN(S(=O)(=O)c4c(C)noc4/C=C/c4ccccc4F)CC3)CC2)c1C | / | / | -23% | / | ?
CC(=O)Nc1c(-c2ccccc2)nc2cc(C)ccn12 | 5% | 8 | 3% | 15% | 2%
CCc1ccc(NC(=O)CCCc2nnc3n(CC(C)C)c(=O)c4sccc4n23)cc1 | / | / | 21µM* | / | 23µM*
CCC(=O)Nc1cccc(C(=O)/C=C/c2cc(Br)ccc2OC)c1 | 8.2µM* | -105* | 2.9µM* | 8.2µM* | 4.1µM*
O=C(NC1CCC(=O)N(CCOc2ccccc2)CC1)OCc1ccccc1 (stereo not drawn) | 10% | 0 | ? | 10% | 11µM*!
CC(C)N(Cc1nccn1C)C(=O)c1cc(COc2ccc3ncccc3c2)on1 | ? | 30 | ? | -26% | 10µM*
Fc1ccc(NC(=S)NCc2ccccc2Cl)cc1 | 7% | -71* | 0% | 1% | -4%
CCc1c(C(=O)NCCc2cccc(C)c2)[nH]c(C)c1C(C)=O | -28% | -30 | 16µM* | ? | 10µM*
O=C(Nc1ccc(NC(=O)c2ccccn2)cc1)C(=O)Nc1ccc2c(c1)OCCO2 | -14% | 8 | -28% | -6% | 0%
CCCCN(CC)CCCNC(=O)c1nn(-c2ccc(OC)cc2)c(=O)c2c1c1ccccc1n2C | / | / | -9% | / | -8%
O=C(N/N=C/c1cc(Br)cc(Cl)c1O)c1ccc2c(c1)OCO2 | ? | 74 | 0.82µM* | ? | 1µM*
CCOc1ccc(NC(=O)Cn2cnc3c(oc4ccccc43)c2=O)cc1 | / | / | 2% | / | -6%
CCCCCNC(=O)C(C#N)c1nc2ccccc2nc1N1CCCC1 (stereo not drawn) | 2% | 19 | -4% | -4% | ?
CC1CC2(CCCCC2)Nc2ccc3ccccc3c21 (stereo not drawn) | 2% | 30 | 21µM* | -6% | ?
Cc1ccccc1NC(=O)Cc1nc(COC(=O)CC(C)c2ccccc2)cs1 (stereo not drawn) | 3% | 31 | -7% | 2% | ?
COc1ccc(-c2nc3c(c(=O)[nH]c(=O)n3Cc3ccccc3)n2Cc2ccccc2)cc1 | ? | ? | 23µM* | ? | 21µM*
N#CC(C#N)=C/C=C(\Nc1ccc(Cl)cc1)c1ccc(Cl)cc1 | -5% | 0 | -29% | 16% | ?
CN(C)/C=C/C(=O)c1cccc(Cl)c1 | 0% | ? | -18% | 2% | -25%
CC1CCCCN1S(=O)(=O)c1cnc(Cl)c(Br)c1 (stereo not drawn) | 3% | -94* | ? | -1% | ?
CC(C(=O)c1ccc(Br)cc1)[n+]1cccc2ccccc21 (stereo not drawn) | 0% | 39 | 10µM* | -1% | 9.2µM*
Cc1cccn2c(=O)c(/C=C(\C#N)C(=O)NC3CCS(=O)(=O)C3)c(Oc3ccc(F)cc3)nc12 (stereo not drawn) | ? | -25 | ? | ? | 21µM*
CCOC(=O)C1(Cc2cccc(OC)c2)CCN(Cc2cccn2-c2nccs2)CC1 | -3% | -77* | ? | -17% | ?
CC(O)(c1ccc(F)c(F)c1)c1nc(-c2cccc(C(=O)O)c2)cs1 (stereo not drawn) | 2% | 15 | -27% | 0% | 2%
CC(C)c1ccc(N(CCc2ccccn2)C(=O)C(C)(C)C)cc1 | -4% | 6 | 16µM* | -4% | 15µM*
SMILES | HT1080NT lethal | IL1B secr inh | DT40 TDP1 CPT | HT1080 IDH1KD tx | TDP1 cell noCPT
COC(=O)c1ccc2nc(-c3ccc(C)cc3)c(Cc3ccsc3)n2c1 | 1% | 46 | 18µM* | -6% | 21µM*
Cc1cc(C)cc(C(=O)N(NC(=O)Nc2ccc(Cl)cc2)C(C)(C)C)c1 | -17% | -30 | 15µM* | -23% | ?
COc1cccc(OC)c1C(=O)Nc1nnc(C)s1 | / | / | 4% | / | -2%
Cc1cc(Br)cn2c(Cc3ccccc3)c(-c3ccco3)nc12 | ? | -19 | ? | ? | ?
O=C(Nc1nc2ccccc2s1)c1cnccn1 | 2.8µM* | 11 | ? | ? | ?
CCc1nnc(NC(=O)CSc2nccn2Cc2ccccc2)s1 | / | / | ? | / | 21µM*
CN(Cc1ccccc1)CC1CCCN(CCc2ccccc2F)C1 (stereo not drawn) | -5% | -23 | ? | -9% | ?
CN(CC(=O)Nc1ccccc1Cl)C(=O)CN1C(=O)NC(c2ccccc2)(c2ccccc2)C1=O | -3% | -13 | 1% | -8% | -5%
CCOC(=O)C(=O)N1c2ccccc2C(N(C(=O)C(=O)OCC)c2ccccc2)CC1C (stereo not drawn) | 28% | 24 | -6% | 4% | ?
O=C(Cn1sc2ccccc2c1=O)Nc1ccc(F)cc1 | ? | -104* | 2.9µM* | ? | 2.1µM*
Cc1nc2nc(SCc3ccccc3)[nH]n2c(=O)c1CCC(C)C | -1% | 5 | -1% | 4% | -25%
CCCOC(=O)CSc1nnc2ccc3ccccc3n12 | / | / | -1% | / | -9%
O=C(Nc1ccc2oc(-c3ccccc3Cl)nc2c1)c1cncc(Br)c1 | ? | -24 | 7.3µM* | -9% | 12µM*
COc1ccc(-c2cc(C(F)(F)F)nc(SCCC(=O)Nc3ccc(OC)c(OC)c3)n2)cc1 | / | / | 13µM* | / | 15µM*
CCc1ccc(-n2c(=O)c3c4c(sc3n(CC(=O)c3ccc(Cl)cc3)c2=O)CCC4)cc1 | / | / | 2.6µM* | / | 2.6µM*
Cn1c2ccccc2c2cnn(CC(=O)NCCCN3CCCCC3)c(=O)c21 | / | / | 15% | / | -24%
O=C1CC(=O)NC(SCC(=O)Nc2ccccc2[N+](=O)[O-])=N1 | -2% | 38 | 9% | -3% | 2%
Cc1cc(C)cc(NC(=O)CSc2nnc(COc3ccccc3Cl)o2)c1 | / | / | 0% | / | -27%
COc1ccc(CCCc2nnc(SCC(=O)Nc3cc(F)ccc3C)o2)cc1 | / | / | ? | / | 12µM*
OCC(O)C[n+]1cccc(Br)c1 (stereo not drawn) | / | / | 8% | / | -20%
